# Screening data (PubChem)
# DT40 TDP1 no CPT – qHTS for Inhibitors of human tyrosyl-DNA phosphodiesterase 1 (TDP1): qHTS in cells in absence of CPT; 420,000 tested, 15% active; AID 686978, 2013; DT40 Tdp1-/- hTDP1 cells, no CPT, ATP luminescence, 48 h; Potency, µM (top dose mostly 46.2 µM), usual class: inhibitors; also: nearly all actives have a fitted effect of over 55% in size
#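 A cellular qHTS used chicken DT40 cells lacking endogenous Tdp1 but carrying stably transfected human TDP1. Compounds were applied without camptothecin, and cell growth kinetics were judged by ATP-dependent luminescence after ≥48 hr.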
# S2 tox – reduces viability in counter-screen for ATXN expression inhibitors | S2 cells (HEK-293 line with an ATXN2-luciferase reporter) viability, CellTiter-Fluor protease fluorescence, 24 h | Potency, µM (highest dose often 56.7 µM), hits mostly cytotoxic | 400,000 tested, 0.49% active | AID 651635; also: nearly all actives have a fitted effect of over 40% in size
# ATXN2 expr inh – ATXN2 expression inhibition; HEK-293 ATXN2-luciferase reporter, luminescence, 24 h; Potency, µM (doses to about 57 µM), hits mostly inhibitors; 360,000 tested, 0.72% active; AID 1745845; also: nearly all actives have a fitted effect of over 55% in size
#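 qHTS (up to 57 uM final) was run with 24 h compound exposure of reporter cells at 37 °C. Each well was multiplexed: SteadyGlo luminescence measured ATXN2-luciferase expression after a fluorogenic Gly-Phe-AFC viability readout (25 uM final).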
# HepG2 viability – HepG2 cytotoxicity, counter-screen for TGF-b inhibitors. Potency, µM (titrated, usually from 46.1 µM), actives largely listed as cytotoxic. 410,000 tested, 0.76% active. AID 588856. HepG2 CAGA-GFP viability, ATP luminescence, 18 h
#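 CellTiter-Glo luminescence gave cytotoxicity after 18 hours at 37 degrees C. The cells were HepG2 CAGA-GFP in 1% FBS DMEM, stimulated with 500 pg/mL TGF-beta after compound addition. %Activity was normalised to no-cell wells (complete cell-killing) and DMSO (no toxicity), and curves were fitted and classified.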
# DT40 TDP1 CPT – DT40-hTDP1 cell growth loss with CPT; chicken DT40 Tdp1-/-;hTDP1 cells + 20 nM CPT, ATP luminescence, 48 h; Potency, µM (titrated, usually from 46.2 µM), hits mostly inhibitors; 420,000 tested, 12% active; also: nearly all actives have a fitted effect of over 55% in size
#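 Cell growth measured by CellTiter-Glo luminescence after a minimum 48 h, 37 C compound exposure with 20 nM CPT in Tdp1-knockout DT40 cells stably expressing hTDP1, seeded 400/well; qHTS titration format.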
# TGFb SMAD3 inh – inhibitors of TGF-b signaling. HepG2 CAGA-GFP TGF-b/SMAD3 reporter, GFP fluorescence, 18 h; TGF-beta stimulated, 500 pg/mL final. 410,000 tested, 1.2% active. Potency, µM (titrated, usually from 46.1 µM), usual class: inhibitors; also: nearly all actives have a fitted effect of over 65% in size
#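 Per well, imaged GFP fluorescence of HEPG2 CAGA-GFP cells gives the signal; cells get compound, then TGF-beta (500 pg/mL final), 18 h at 37 degrees C; %Activity versus -TGF-beta and +DMSO controls.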
# Hits are given with their value; – = inactive; ? = inconclusive; · = no result shown. A selection: hits, their analogues and other compounds. The true share with any hit is near 17%. Calls follow the shape of the dose curve; as a rule, active = well fitted curve in the direction sought with a large enough effect; inconclusive = small, poorly fitted or top-dose-only effect, or another doubt; inactive = no such curve, though single readings can be large; an effect the other way counts as inactive or inconclusive.
SMILES,DT40 TDP1 no CPT,S2 tox,ATXN2 expr inh,HepG2 viability,DT40 TDP1 CPT,TGFb SMAD3 inh
Cn1cc(CN2CCCC(C(=O)Nc3cccc(-c4cc5ccccc5[nH]4)c3)C2)cn1 (configuration not stated),?,–,–,–,?,?
COc1ccc(C(=O)CNc2ccccc2C#N)cc1,21µM,–,–,–,?,–
c1ccc2c(N3CCOCC3)c3c(nc2c1)CCC3,–,?,–,–,–,–
COc1ccc(C(=O)N(C)[C@H]2C[C@H]3c4[nH]c5ccccc5c4CCN3C(=O)[C@H]2CO)cc1,?,–,–,–,–,–
O=C(O)c1ccc2c3c(ncnc13)-c1ccccc1C2=O,23.1µM,–,?,1µM,23.1µM,0.794µM
CC(=O)c1ccc(OCCNS(=O)(=O)c2ccc(-n3cnnn3)c(C)c2)cc1,?,–,–,–,13µM,–
CCOc1cc(CNCCSc2nnnn2C)ccc1OCc1ccc(Cl)cc1Cl,26µM,–,?,11µM,26µM,?
C=CCn1c(SCC(=O)c2c(N)n(CCC)c(=O)n(C)c2=O)nnc1-c1ccncc1,–,–,–,–,–,–
CC(=O)Nc1ccc(OCC(O)CN2CCN(Cc3ccccc3)CC2)cc1 (configuration not stated),–,–,–,–,–,–
O=C(c1ccc2ccccc2c1)N1CCN(c2ccc(C(F)(F)F)cn2)CC1,?,–,–,–,–,–
COCCc1ncc(CN2CCCC(C(=O)Nc3cccc(-c4cccc(C)c4)c3)C2)cn1 (configuration not stated),23µM,–,–,–,?,–
COc1ccc(Cl)cc1NC(=O)c1cnc(N2CCCCC2)c2ccccc12,?,·,·,–,?,–
CC1Cc2ccccc2N1C(=O)CSc1nnc2c(n1)[nH]c1ccc(F)cc12 (configuration not stated),21µM,?,–,–,?,–
Cn1ncc2c(N3CCN(c4ccc(Cl)c(Cl)c4)CC3)ncnc21,7.3µM,–,0.95µM,–,10µM,?
COCCn1c(=N)c(C(=O)NCCc2ccccc2)cc2c(=O)n3cccc(C)c3nc21,?,–,–,–,?,–
CCOc1ccc(/C=C/c2nc(C#N)c(Nc3ccc(OCC)cc3)o2)cc1,23µM,·,·,–,23µM,–
CCCCCCCCCCCCCCCC[N+](C)(C)Cc1ccc(F)cc1,7.3µM,–,?,–,6.5µM,?
Cc1noc(C)c1COc1ccccc1C(=O)NNC(=O)C(C)Oc1ccccc1F (configuration not stated),–,–,–,–,–,–
Cc1cccc(N2CCN(C(=S)NC3CCCCC3)CC2)c1C,16µM,–,·,–,?,–
Cc1cnc(-c2nc3ccccc3n2C(C(=O)NC(C)(C)C)c2ccccc2)cn1 (configuration not stated),–,·,·,·,–,·
COc1ccc(-c2coc3ccc(OC4OC(COC(C)=O)C(OC(C)=O)C(OC(C)=O)C4OC(C)=O)c(OC(C)=O)c3c2=O)cc1 (configuration not stated),8.4µM,·,·,·,?,·
O=C(O)CN(C1CCCCC1)S(=O)(=O)c1ccc(F)cc1,–,–,–,–,–,–
COCCN1CCN(c2c3c(nc4cc(-c5cccc(F)c5)nn24)CCC3)CC1,23.1µM,–,–,–,?,–
O=C(N=Nc1c(O)n(Cc2ccccc2)c2ccccc12)c1ccc(O)cc1,23µM,?,–,–,?,?
O=C(N/N=C/C=C/c1ccccc1[N+](=O)[O-])c1cccs1,8.2µM,–,–,–,?,–
SMILES,DT40 TDP1 no CPT,S2 tox,ATXN2 expr inh,HepG2 viability,DT40 TDP1 CPT,TGFb SMAD3 inh
Cn1nnnc1Sc1ccc([N+](=O)[O-])cc1Cl,–,–,–,–,–,–
C[C@H](O)[C@@H]1C(=O)N2CCc3ccc(-c4cccc(F)c4)cc3[C@@H]2C[C@@H]1N(C)C(=O)C(C)(C)C,?,–,–,–,?,–
CC(=O)OCc1c(C(F)(F)F)nn(C)c1SCc1ccc(Cl)cc1,–,–,–,–,–,–
CC1CCCCC1NS(=O)(=O)c1ccc(S(=O)(=O)NCc2ccncc2)cc1 (configuration not stated),7.3µM,–,–,–,6.5µM,–
COc1ccc(/C=N/NC(=O)c2cccs2)c2ccccc12,8.2µM,–,–,–,?,–
COc1ccc(CSc2cccc3cccnc23)cc1[N+](=O)[O-],16.4µM,–,–,–,?,?
CCOc1ccc(-c2cn3ccccc3n2)cc1,?,–,·,–,?,–
CCc1nnc(NC(=O)CSc2nnc(CNc3ccc(Cl)cc3)o2)s1,–,–,–,–,–,–
O=C(CN1C(=O)C2(SCC(=O)N2c2ccc(F)cc2)c2ccccc21)NC1CCCCC1 (configuration not stated),–,–,–,–,–,–
O=C(O)CC1NC(=S)N(c2ccccc2)C1=O (configuration not stated),–,–,–,–,–,–
Cc1ccc(/C(=N\O)c2oc3c(C)c4oc(=O)cc(C)c4cc3c2C)cc1,16µM,?,?,–,18µM,?
CN1CCN(C(=S)C(=O)Nc2ccc(Br)cc2)CC1,?,–,–,–,13µM,–
CC(=O)CCS(=O)(=O)c1ccc(NC(C)=O)cc1,18µM,?,–,–,13µM,?
CCOc1ccc(C(=O)c2cn(CC(=O)Nc3ccc(Cl)cc3)c3cc4c(cc3c2=O)OCCO4)cc1,6.5µM,?,–,–,?,–
COc1ccccc1N=CC1=C(O)CC(c2ccccc2)CC1=O (configuration not stated),9.2µM,–,–,–,5.17µM,–
Cc1ccc(CNC(=O)CCCn2nc(C)c3c(C)n(-c4ccccc4)nc3c2=O)cc1,?,–,–,–,?,?
C[C@H](O)[C@@H]1C(=O)N2C(C(=O)O)=C(S[C@@H]3CN[C@H](CNS(N)(=O)=O)C3)[C@@H](C)[C@@H]12,·,·,–,·,·,·
CCOC(=O)C[n+]1c(C)sc2ccc(OC)cc21,8.2µM,–,–,–,8.2µM,–
C/C=C(/CCC1NCCc2c1[nH]c1ccccc21)[Si](C)(C)C (configuration not stated),2.91µM,?,?,–,3.26µM,?
